We go through 24 molecules from PubChem BioAssay (EPA / NIEHS).

For experiment [1], the target named is Estrogen receptor (Homo sapiens) (UniProt P03372). Briefly: OT_ER_ERaERa_1440: Odyssey Thera (OT) 24-hour HEK293T Protein-Complementation Assay for Estrogen Receptor-alpha/-alpha Homodimer (AID 2283349).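 Also: hits raise fluorescence above DMSO for agonists and antagonists alike.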 The procedure, abridged: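 HEK293T, stable ERα LBD (aa 310-547) homodimer PCA; 24 h compound exposure; mean fluorescence intensity (nuclear for agonists, nuclear plus cytoplasmic for antagonists) vs vehicle; positive fitting direction, DMSO baseline.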
Sequence of Estrogen receptor (Homo sapiens) (P03372 whole entry, looked up, the tested form may be a part): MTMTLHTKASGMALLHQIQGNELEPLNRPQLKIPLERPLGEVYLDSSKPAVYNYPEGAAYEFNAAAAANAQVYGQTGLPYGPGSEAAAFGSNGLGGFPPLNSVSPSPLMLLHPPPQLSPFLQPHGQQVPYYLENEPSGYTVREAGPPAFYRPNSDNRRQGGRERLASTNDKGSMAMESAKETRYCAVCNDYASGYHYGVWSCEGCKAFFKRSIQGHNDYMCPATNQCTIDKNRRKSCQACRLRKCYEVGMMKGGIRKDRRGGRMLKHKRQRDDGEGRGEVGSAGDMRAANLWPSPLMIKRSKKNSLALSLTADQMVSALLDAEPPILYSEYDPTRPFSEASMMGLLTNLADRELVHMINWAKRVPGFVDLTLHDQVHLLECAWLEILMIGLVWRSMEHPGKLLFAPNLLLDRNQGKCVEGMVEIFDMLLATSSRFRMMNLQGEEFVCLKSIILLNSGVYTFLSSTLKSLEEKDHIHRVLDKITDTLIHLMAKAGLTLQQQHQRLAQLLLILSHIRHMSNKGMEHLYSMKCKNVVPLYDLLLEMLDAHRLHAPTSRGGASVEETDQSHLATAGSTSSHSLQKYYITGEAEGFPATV

Experiment [2] deals with T1, Estrogen receptor (Homo sapiens) + Estrogen receptor beta (Homo sapiens) (UniProt P03372+Q92731). The experiment is described as follows: OT_ER_ERaERb_0480: Odyssey Thera (OT) 8-hour HEK293T Protein-Complementation Assay for Estrogen Receptor-alpha/-beta Heterodimer (AID 2283352). An outline of the steps:
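HEK293T cells expressing ER-alpha/ER-beta LBD fusions to complementary reporter fragments were dosed with compound for 8 hours. Heterodimer formation was read as increased nuclear (agonist) or nuclear plus cytoplasmic (antagonist) mean fluorescence intensity versus DMSO vehicle.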

Experiment [3] deals with Androgen Receptor/SRC-1 Co-activator, AR (gene 367) (UniProt P10275). The experiment is described as follows: OT_AR_ARSRC1_0960: Odyssey Thera (OT) 16-hour HEK293T Protein-Complementation Assay for Androgen Receptor/SRC-1 Co-activator (AID 2283353).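 Also: actives raise the signal above DMSO so potency reflects increased AR and SRC-1 complex.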 An outline of the steps:
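Readout: 488 nm nuclear-to-cytoplasmic fluorescence ratio from imaging of at least 400 cells per image, 16 h post-dose. Reporter is Venus YFP complementation between AR and SRC-1 fusions, stably expressed in HEK293T; activity scored upward relative to DMSO.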

The target in experiment [4] is T1, Estrogen receptor (Homo sapiens) + Estrogen receptor beta (Homo sapiens). The experiment is described as follows: OT_ER_ERaERb_1440: Odyssey Thera (OT) 24-hour HEK293T Protein-Complementation Assay for Estrogen Receptor-alpha/-beta Homodimer (AID 2283356).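 Also: heteromer of ER alpha and ER beta binding domains; hits raise reporter fluorescence and both agonists and antagonists give an increase.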 The procedure, abridged:
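HEK293T cells stably expressing a PCA pair of ERα LBD (aa 310-547) and ERβ LBD (aa 263-489) were dosed for 24 h. Fluorescence intensity increase versus DMSO vehicle was fitted as gain-of-signal.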

For experiment [5], the target named is Estrogen receptor beta (Homo sapiens) (UniProt Q92731). Briefly: OT_ER_ERbERb_0480: Odyssey Thera (OT) 8-hour HEK293T Protein-Complementation Assay for Estrogen Receptor-beta/-beta Homodimer (AID 2283357).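 Also: active means signal gain over DMSO baseline.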 An outline of the steps:
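ER-beta LBD homodimer PCA stably expressed in HEK293T; 8 h compound exposure, then formaldehyde fixation and Draq5 staining. Gain in nuclear/cytoplasmic fluorescence intensity versus DMSO vehicle, read on laser scanning cytometer.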

In experiment [6] the target is Androgen Receptor/SRC-1 Co-activator, AR (gene 367) (UniProt P10275). The experiment is described as follows: OT_AR_ARSRC1_0480: Odyssey Thera (OT) 8-hour HEK293T Protein-Complementation Assay for Androgen Receptor/SRC-1 Co-activator (AID 2283354).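 Also: hits raise the complementation signal above DMSO so AC50 marks enhancers.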 An outline of the steps:
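Reconstituted split-Venus YFP signal from AR–SRC-1 interaction, read by imaging 8 h post-dose in stable HEK293T lines. The 488 nm nucleus-to-cytoplasm ratio (≥400 cells/image) was fitted upward against DMSO.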

Experiment [7] has as its target Nuclear receptor subfamily 1 group I member 2 (Homo sapiens) (UniProt O75469). The experiment is described as follows: NVS_NR_hPXR: NovaScreen (NVS) Nuclear Receptor Binding Assay for human Pregnane X Receptor (PXR) (AID 2283365).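 Also: a drop in FRET signal versus DMSO baseline means the compound binds.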 The procedure, abridged: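 Cell-free binding assay with extracted human PXR protein, read by TR-FRET 2 h after dosing; loss of signal relative to DMSO baseline indicates binding. Primary screen at 25 uM in duplicate, actives retested in concentration series.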

The target of experiment [8] is Peroxisome proliferator-activated receptor gamma (Homo sapiens) (UniProt P37231). The experiment is described as follows: NVS_NR_hPPARg: NovaScreen (NVS) Nuclear Receptor Binding Assay for human Peroxisome Proliferator-activated Receptor gamma (PPARg) (AID 2283370). An outline of the steps:
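Cell-free binding to extracted PPARg protein, read by fluorescence polarization 2 h after dosing; loss of signal relative to DMSO baseline marks displacement. Primary screen in duplicate at 25 uM, actives retested in concentration series.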

The next experiment concerns the target PGR (gene 5241) (UniProt P06401). The experiment is described as follows: NVS_NR_hPR: NovaScreen (NVS) Nuclear Receptor Binding Assay for human Progestron Receptor (PR) (AID 2283360).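 Also: active means loss of bound radioligand signal versus DMSO baseline.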 An outline of the steps: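 Cell-free radioligand binding using receptor protein extracted from T47D cells, read by scintillation counting 18 hours after dosing. Loss of signal relative to DMSO baseline indicates displacement; primary screen single concentration 25 uM in duplicate, actives followed in concentration series.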

Experiment [9] addresses guinea pig Sigma Receptor, Non-selective Binding, SIGMAR1 (gene 100135589) (UniProt Q60492). The experiment is described as follows: NVS_OR_gSIGMA_NonSelective: NovaScreen (NVS) Nuclear Receptor Binding Assay for guinea pig Sigma Receptor, Non-selective Binding (AID 2283367). The procedure, abridged: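 Guinea pig brain membrane sigma sites were labelled with a radioligand, and bound radioactivity was counted after filtration 1 h post-dose. Compounds were screened at 25 uM in duplicate, then retested as concentration series when active.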

Experiment [10] deals with guinea pig Dopamine Transporter (DAT), gene 100714898. Briefly: NVS_TR_gDAT: NovaScreen (NVS) Transporter Assay for guinea pig Dopamine Transporter (DAT) (AID 2283369).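 Also: active compounds lower bound radioligand signal relative to DMSO.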 The procedure, abridged:
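Guinea pig striatal membranes; radioligand displacement measured by filter-based scintillation counting 2 h after dosing. Initial duplicate screen at 25 uM, then concentration-response up to 50 uM for hits; loss of signal versus DMSO baseline.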

Experiment [11] deals with human Dopamine Transporter (DAT), SLC6A3 (gene 6531) (UniProt Q01959). Briefly: NVS_TR_hDAT: NovaScreen (NVS) Transporter Assay for human Dopamine Transporter (DAT) (AID 2283374).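 Also: activity means loss of bound radioligand signal relative to DMSO.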 An outline of the steps:
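Duplicate single-point screening at 25 uM preceded concentration-series follow-up of actives. Binding was measured by competitive displacement of a radioligand from DAT protein, filter-counted by scintillation 1 h after dosing. Decrease relative to DMSO taken as activity.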

The target of experiment [12] is rat Serotonin Transporter (SERT), Slc6a4 (gene 25553) (UniProt P31652). Briefly: NVS_TR_rSERT: NovaScreen (NVS) Transporter Assay for rat Serotonin Transporter (SERT) (AID 2283375). An outline of the steps: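 Rat forebrain membranes were incubated with test chemical for 1 hour; radioligand binding to SERT was measured by filter-based scintillation counting. Primary screen ran in duplicate at 25 uM, with actives followed up in concentration series; DMSO served as negative control.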
Sequence of rat Serotonin Transporter (SERT), Slc6a4 (gene 25553) (P31652 whole entry, looked up): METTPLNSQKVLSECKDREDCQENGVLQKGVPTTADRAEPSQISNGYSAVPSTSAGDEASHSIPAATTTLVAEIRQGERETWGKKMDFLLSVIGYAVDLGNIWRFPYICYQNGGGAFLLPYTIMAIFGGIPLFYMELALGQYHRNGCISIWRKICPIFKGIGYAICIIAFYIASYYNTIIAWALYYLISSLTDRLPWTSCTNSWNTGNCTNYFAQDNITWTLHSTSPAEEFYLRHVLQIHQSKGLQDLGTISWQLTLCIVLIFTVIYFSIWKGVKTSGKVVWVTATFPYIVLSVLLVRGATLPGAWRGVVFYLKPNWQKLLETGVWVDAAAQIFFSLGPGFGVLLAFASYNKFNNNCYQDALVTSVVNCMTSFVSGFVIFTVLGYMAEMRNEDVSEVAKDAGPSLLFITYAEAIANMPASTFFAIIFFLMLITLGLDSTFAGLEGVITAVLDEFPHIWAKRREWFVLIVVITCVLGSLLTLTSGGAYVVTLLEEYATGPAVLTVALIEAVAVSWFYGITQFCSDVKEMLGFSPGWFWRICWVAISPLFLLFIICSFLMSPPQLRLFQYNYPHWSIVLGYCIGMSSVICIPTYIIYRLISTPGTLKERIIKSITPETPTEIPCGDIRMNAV

Experiment [13] has as its target rat Androgen Receptor (AR), Ar (gene 24208) (UniProt P15207). The experiment is described as follows: NVS_NR_rAR: NovaScreen (NVS) Nuclear Receptor Binding Assay for rat Androgen Receptor (AR) (AID 2283366). The procedure, abridged:
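Actives from a duplicate single-concentration (25 uM) primary run went on to concentration series. Displacement of radioligand was counted by filtration and scintillation, 18 h post-dose, using prostate extracts from testosterone-pretreated rats, with DMSO as baseline.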

For experiment [14], the target named is Glucocorticoid receptor (Homo sapiens) (UniProt P04150). Briefly: NVS_NR_hGR: NovaScreen (NVS) Nuclear Receptor Binding Assay for human Glucocorticoid Receptor (GR) (AID 2283363).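 Also: activity is loss of specific radioligand binding signal relative to DMSO.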 The procedure, abridged: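 Compounds first tested in duplicate at 25 uM, actives followed up in concentration series. Binding to extracted GR protein measured as competitive radioligand displacement, filter scintillation read 16 h post-dosing, normalised to DMSO.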

Broadly, the AC50 is the concentration giving half of the maximal activity seen.

Results filed as inconclusive are left out. Activity calls are given as the source filed them. The calls were made as follows: active = hit-call score of the fitted dose curve at least 0.9, where 1 is the maximum; inconclusive = response in the unintended direction; inactive = score below 0.9.

Sequence of Peroxisome proliferator-activated receptor gamma (Homo sapiens) (P37231 whole entry, looked up): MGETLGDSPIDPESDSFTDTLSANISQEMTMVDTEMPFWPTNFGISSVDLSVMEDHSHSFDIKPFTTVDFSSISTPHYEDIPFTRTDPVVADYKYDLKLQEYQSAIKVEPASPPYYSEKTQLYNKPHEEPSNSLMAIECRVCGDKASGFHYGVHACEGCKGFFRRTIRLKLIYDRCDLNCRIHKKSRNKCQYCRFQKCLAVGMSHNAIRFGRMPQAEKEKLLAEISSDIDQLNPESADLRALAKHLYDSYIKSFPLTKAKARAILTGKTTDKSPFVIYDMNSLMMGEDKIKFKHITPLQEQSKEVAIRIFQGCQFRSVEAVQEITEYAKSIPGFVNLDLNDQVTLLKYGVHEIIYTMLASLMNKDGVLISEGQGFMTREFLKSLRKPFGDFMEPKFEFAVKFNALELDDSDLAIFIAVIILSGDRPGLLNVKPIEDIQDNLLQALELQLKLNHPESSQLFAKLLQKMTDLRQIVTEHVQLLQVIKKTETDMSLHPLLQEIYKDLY
Sequence of human Dopamine Transporter (DAT), SLC6A3 (gene 6531) (Q01959 whole entry, looked up): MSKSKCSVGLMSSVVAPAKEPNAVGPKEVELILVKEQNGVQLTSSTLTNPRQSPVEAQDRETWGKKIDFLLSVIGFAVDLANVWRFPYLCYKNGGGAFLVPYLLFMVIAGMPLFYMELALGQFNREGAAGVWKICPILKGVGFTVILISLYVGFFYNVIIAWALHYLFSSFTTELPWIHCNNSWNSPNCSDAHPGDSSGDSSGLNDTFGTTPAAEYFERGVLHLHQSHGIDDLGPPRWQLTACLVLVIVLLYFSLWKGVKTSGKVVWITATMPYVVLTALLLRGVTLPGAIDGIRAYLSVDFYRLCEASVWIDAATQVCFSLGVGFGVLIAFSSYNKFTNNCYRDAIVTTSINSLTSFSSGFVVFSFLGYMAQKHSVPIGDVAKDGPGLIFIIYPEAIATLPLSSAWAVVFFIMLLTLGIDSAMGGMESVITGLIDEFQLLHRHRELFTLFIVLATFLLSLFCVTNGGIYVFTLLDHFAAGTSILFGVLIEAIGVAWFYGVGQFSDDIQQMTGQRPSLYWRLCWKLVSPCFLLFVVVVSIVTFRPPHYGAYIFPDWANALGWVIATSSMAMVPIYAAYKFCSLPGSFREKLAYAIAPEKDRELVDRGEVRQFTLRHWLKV
T1 sequence (P03372 whole entry, looked up, the tested form may be a part): as the sequence (P03372 whole entry, looked up, the tested form may be a part) above
T1 sequence (Q92731 whole entry, looked up, the tested form may be a part): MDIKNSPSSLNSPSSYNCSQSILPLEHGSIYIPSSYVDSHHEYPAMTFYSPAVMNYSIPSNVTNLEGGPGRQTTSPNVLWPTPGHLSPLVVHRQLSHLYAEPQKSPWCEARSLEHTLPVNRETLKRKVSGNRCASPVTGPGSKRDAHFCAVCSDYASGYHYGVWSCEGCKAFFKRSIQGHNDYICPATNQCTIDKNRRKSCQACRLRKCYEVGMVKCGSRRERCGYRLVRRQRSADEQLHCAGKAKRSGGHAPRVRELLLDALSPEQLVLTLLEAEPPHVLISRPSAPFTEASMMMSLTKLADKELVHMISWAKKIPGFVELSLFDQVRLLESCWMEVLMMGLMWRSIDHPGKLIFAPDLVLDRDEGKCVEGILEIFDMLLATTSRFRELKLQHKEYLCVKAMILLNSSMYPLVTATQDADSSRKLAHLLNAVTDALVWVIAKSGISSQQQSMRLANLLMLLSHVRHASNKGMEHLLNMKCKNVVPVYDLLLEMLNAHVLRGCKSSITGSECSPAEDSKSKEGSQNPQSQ
Sequence of PGR (gene 5241) (P06401 whole entry, looked up): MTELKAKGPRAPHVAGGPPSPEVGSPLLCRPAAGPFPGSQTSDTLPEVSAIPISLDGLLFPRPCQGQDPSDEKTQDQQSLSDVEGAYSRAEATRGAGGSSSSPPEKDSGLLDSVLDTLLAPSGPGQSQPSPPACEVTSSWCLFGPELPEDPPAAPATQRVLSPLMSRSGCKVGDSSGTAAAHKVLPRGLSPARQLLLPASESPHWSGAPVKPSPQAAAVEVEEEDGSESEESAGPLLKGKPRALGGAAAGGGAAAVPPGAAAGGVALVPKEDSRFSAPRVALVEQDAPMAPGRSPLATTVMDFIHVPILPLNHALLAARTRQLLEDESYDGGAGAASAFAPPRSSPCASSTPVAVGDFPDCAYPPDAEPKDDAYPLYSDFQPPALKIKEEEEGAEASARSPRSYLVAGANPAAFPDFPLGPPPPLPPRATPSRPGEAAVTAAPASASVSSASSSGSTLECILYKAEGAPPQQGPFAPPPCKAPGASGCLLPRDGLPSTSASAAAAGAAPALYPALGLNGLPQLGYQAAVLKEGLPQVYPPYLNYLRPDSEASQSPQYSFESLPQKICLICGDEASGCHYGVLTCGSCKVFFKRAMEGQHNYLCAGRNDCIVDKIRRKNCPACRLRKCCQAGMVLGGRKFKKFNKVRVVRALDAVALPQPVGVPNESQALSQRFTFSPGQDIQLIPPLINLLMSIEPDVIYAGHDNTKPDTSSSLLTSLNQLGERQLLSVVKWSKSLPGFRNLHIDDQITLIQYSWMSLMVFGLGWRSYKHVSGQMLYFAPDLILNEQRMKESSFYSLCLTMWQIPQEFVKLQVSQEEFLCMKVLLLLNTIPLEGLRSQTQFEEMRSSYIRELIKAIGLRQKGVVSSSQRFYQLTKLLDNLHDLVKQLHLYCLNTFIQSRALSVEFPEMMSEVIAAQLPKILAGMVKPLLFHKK
Sequence of Estrogen receptor beta (Homo sapiens) (Q92731 whole entry, looked up, the tested form may be a part): as the sequence (Q92731 whole entry, looked up, the tested form may be a part) above

Regarding `OCC1CCCO1` (stereo not given), the molecule was called inactive in experiment [1], in [2], in experiment [3], in experiment [4] and in [5].

Turning to `COCCOCCC[Si](C)(O[Si](C)(C)C)O[Si](C)(C)C`, the half-maximal activity concentration (AC50) in [1] is 76.1 µM (active); in experiment [2], 50 µM (active); in experiment [3] it was 34.3 µM (active); in experiment [4], 58.7 µM (active); in experiment [5] it was 51.5 µM (active). For the same molecule, the molecule was classed as inactive in experiment [6], in experiment [7] and in experiment [8].

`CCCCC(CC)COC(=O)c1ccc(N(C)C)cc1` (stereo not given): the result in experiment [1], in [2], in experiment [4] and in experiment [5] was inactive.

`c1ccc(C[P+](c2ccccc2)(c2ccccc2)c2ccccc2)cc1`: the call with PGR (gene 5241) was inactive. Also, the concentration at half-maximal activity (AC50) in [9] is 4.57 µM (active); in experiment [10] it was 15.1 µM (active); in [11], 16.7 µM (active); in experiment [12], 3.33 µM (active).

On to `O=C(c1ccccc1)c1ccc(Cl)cc1`, for which the AC50 in [11] is 20.2 µM (active).

For the molecule `CCN(CC)c1ccc(C=O)c(O)c1`, the AC50 with PGR (gene 5241) was 41.7 µM (active); in [13], 25 µM (active); in [10], 15 µM (active).

Take `Cc1cc(O)c(C(C)(C)C)cc1C(C)(C)C`: the AC50 in [11] is 23.7 µM (active).

As to `CCOC(=O)C1CC(=O)C(=C(O)C2CC2)C(=O)C1` (stereo not given), the result in experiment [1] and in [4] was inactive.

As to `N#Cc1ccccc1O`, the result in experiment [1] and in [7] was inactive.

Consider `Cc1ccc(S(=O)(=O)C(I)I)cc1`, for which, in experiment [10], the half-maximal activity concentration (AC50) is 15.6 µM (active).

For `CCN(CC)c1ccc(C=O)cc1`, the AC50 with PGR (gene 5241) is 41.5 µM (active); in experiment [12], 15.8 µM (active).

Turning to `Cc1ccc([N+](=O)[O-])c(C)c1`, the outcome in experiment [1] and in experiment [8] was inactive.

As to `CC(C)Nc1ccc(NC(C)C)c2c1C(=O)c1ccccc1C2=O`, the outcome in experiment [1], in experiment [4], in experiment [5] and in [8] was inactive.

With `O=C1c2c(O)ccc(Nc3ccc(CCO)cc3)c2C(=O)c2c([N+](=O)[O-])ccc(O)c21`, in experiment [14], the AC50 was 23.5 µM (active).

Take `Cc1cc(C)c(O)c(C(C)(C)C)c1`: the half-maximal activity concentration (AC50) in experiment [9] is 16.5 µM (active).

As to `CC(=O)CCC(C)C`, the AC50 in experiment [1] was 69.3 µM (active). Further, the call in [8] and in experiment [11] was inactive.

As for `Cc1cnccn1`, the molecule was classed as inactive with PGR (gene 5241).

For `C[C@]12CC[C@H]3C(=CCc4cc(O)ccc43)[C@@H]1CCC2=O`, the AC50 in experiment [3] was 1.42 µM (active); in experiment [6], 0.555 µM (active); with PGR (gene 5241), 46.7 µM (active); in experiment [10], 1.16 µM (active); in experiment [11] it was 4.59 µM (active); in experiment [12], 15.6 µM (active).

As to `CCN(CC)c1ccc2c(c1)Oc1cc(N(CC)CC)ccc1C21OC(=O)c2ccccc21`, the outcome in [10] was inactive. In addition, the half-maximal activity concentration (AC50) in experiment [12] was 8.16 µM (active).

With `CCN(CC)c1ccc(N=Nc2ccccc2)cc1`, the call (in the experiment with PGR (gene 5241); in experiment [10]; in [11]) was inactive. In addition, in experiment [12], the AC50 was 3.36 µM (active).

Regarding `CSc1ccc(O)cc1C`, the molecule was classed as inactive (with PGR (gene 5241); in experiment [12]). Besides, the figures for the AC50 in experiment [10] and in [11] were 19.4 µM (active) and 33.9 µM (active), respectively.

Turning to `O=C1c2ccccc2C(=O)c2c(Cl)cccc21`, in experiment [13], the call was inactive.

For the molecule `O=C=Nc1cccc2c(N=C=O)cccc12`, the call in the experiment with PGR (gene 5241) was inactive.

On to `Oc1ccc(C2(c3ccc(O)c(C4CCCCC4)c3)CCCCC2)cc1C1CCCCC1`, for which the molecule was called inactive in the experiment with PGR (gene 5241).
